Pf growth 48h = P. falciparum growth inhibition at 48 hours (one generation); P. falciparum luciferase growth in erythrocytes, 48 h; actives 5.9% (n = 310,000); Potency, µM (doses to about 28.7 µM), without a hit: top-dose activity change, negative = inhibition, hits mostly inhibitors; note: potency is the fitted concentration of half-maximal effect; % is set by controls: 0 for no effect and ±100 for the full control effect
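A one-generation exposure of luciferase-tagged malaria parasites in RPMI 1640/Albumax erythrocyte culture, 37 C and 5% CO2. Inhibition is inferred from decreased luminescence after adding detection reagent.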
Pf growth 96h = P. falciparum growth inhibition at 96 hours. P. falciparum luciferase reporter growth, 96 h. Potency, µM (titrated, usually from 28.7 µM), for inactives: top-dose activity change, negative = inhibition, hits mostly inhibitors. actives 6.9% (n = 320,000). AID 504834; note: potency is the fitted concentration of half-maximal effect; % is set by controls: 0 for no effect and ±100 for the full control effect
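Two parasite generations (96 h, 37 C, 5% CO2) of compound exposure in infected erythrocytes (0.05% parasitemia, 2% hematocrit). Luciferase-reporter P. falciparum; decreased luminescence indicates inhibited growth, aimed at apicoplast-acting delayed death.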
HCV inh = blocks hepatitis C virus; Huh7.5.1 HCVcc-Cre infection, luciferase reporter, 44 h; Potency, µM (top dose mostly 41.8 µM), for inactives: at the top dose activity change, negative = inhibition, hits mostly inhibitors; actives 3.4% (n = 340,000); note: potency is the fitted concentration of half-maximal effect; % is set by controls: 0 for no effect and ±100 for the full control effect
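Infectious HCV cell culture screen: compound-treated cells (1,000/well, pre-plated 4 h) are infected with HCVcc-Cre at roughly 0.5 moi and grown 44 h. Infection is quantified by luciferase signal after 15 min substrate incubation at room temperature.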
AMA1-RON2 inh = inhibitors of Plasmodium falciparum AMA1-RON2 interaction; actives 0.2% (n = 360,000); AID 720542; AlphaScreen AMA1-biotinylated RON2 peptide binding; Potency, µM (series often up to 58.2 µM), inactives show at the top dose activity change, negative = inhibition, actives largely listed as inhibitors;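 note: potency is the fitted concentration of half-maximal effect; 0% = vehicle wells and -100% = peptide control; nearly all actives have a fitted effect of over 45% in size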
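AMA1 (3D7) with his tag at 25 nM final met compounds first, then biotinylated RON2 peptide at 25 nM; detection used donor plus acceptor beads, 10 µg/mL apiece, read by AlphaScreen after 30 min at room temperature.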
Shiga toxin inh = Shiga toxin inhibition | Vero cells, Shiga toxin protein synthesis inhibition reporter | inhibition, % at 38.7 µM | actives 9.2% (n = 290,000); in the data active = inhibition mostly above about 28%, no sharp cut-off; inactive = mostly below about 43%; note: 0% is about no effect
CHX counter = counter-screen for Shiga toxin inhibitors: cycloheximide protein synthesis inhibition; cell reporter, cycloheximide protein synthesis inhibition counterscreen; max response, %; actives 12% (n = 300,000); AID 2314; in the data active = max response mostly above about 13%, no sharp cut-off; inactive = mostly below about 14%; note: read at 38.3 µM for the half of the compounds with a filed dose; 0% is about no effect
* hit, by the source's call; i = inactive; ? = inconclusive; . = not tested or not shown; ! = not confirmed by another sample; [ ] = dose if it differs, or a comment. Shown are actives, neighbours in structure and some others; about 21% of the full set was active somewhere. Unless noted, calls come from the whole dose curve; as a rule, active = well fitted curve in the direction sought with a large enough effect; inconclusive = small, poorly fitted or top-dose-only effect, or another doubt; inactive = no such curve, though single readings can be large; an effect the other way counts as inactive or inconclusive.

SMILES	Pf growth 48h	Pf growth 96h	HCV inh	AMA1-RON2 inh	Shiga toxin inh	CHX counter
O=C(/C(=C/c1ccc(Cl)cc1)c1nc2ccccc2[nH]1)c1ccccc1	2.9µM*	2.3µM*	10µM*	65%	41*	37*
COC(=O)[C@@H](NC(=O)c1ccc(OC2CCN(Cc3ccccn3)CC2)cc1)C(C)C	-17%	22%	-25%	58%	37	-3
Cc1nnc(N/N=C/c2c(O)n(-c3cccc(C(F)(F)F)c3)c(=O)c3ccccc23)[nH]c1=O	6.6µM*	?	.	.	-10	1
CC(=O)c1cccc(NC(=O)C2C3C=CC(C4CC34)C2C(=O)O)c1 (configuration not stated)	14%	13%	-7%	-1%	-6	4
CCCCN(C(=O)c1cccc2c(=O)c(C)c(-c3ccccc3)oc12)c1ccccc1	?	4.1µM*	?	-2%	-10	0
CC(=O)c1sc(NC(=O)c2cccc(C)c2)nc1C	284%	i	?	-1%	68*	43*
CC(C)(C)OC(=O)C[C@H]1C/C=C\C[C@H](CC(=O)NCCO)C(=O)N[C@@H](c2ccccc2)COC1=O	.	.	1%	5%	.	.
COc1ccc(CCNC(=O)Cc2cc(OCc3ccccc3)c(OC)cc2[N+](=O)[O-])cc1OC	?	?	?	-4%	-38	2
Cc1ccc(NC(=S)NC(=O)c2ccc(F)cc2)cc1S(=O)(=O)Nc1ccccc1Cl	28%	19%	?	25%	-12	-4
CCS(=O)(=O)c1ccc2oc(Nc3cccc(OC)c3)nc2c1	109%	32%	?	16%	41	20*
CCN(CC)C(=O)CSc1nc2ccccc2c(=O)n1OC	-23%	13µM*	9%	0%	-19	2
O=C(NC(=S)Nc1ccc(Oc2ccc(Cl)cc2)cc1)c1ccccc1	-3%	?	?	64%	27	19*
Cc1ccc(N(C)C(=O)CN(C)S(=O)(=O)c2ccc3c(c2)n(C)c(=O)c(=O)n3C)cc1	?	?	11%	-4%	21	7
CC(=O)c1c(C)[nH]c2ccccc2c1=O	-6%	-1%	9%	-15%	2	-3
Cc1ccc2cccc(OCC(=O)Nc3cccc(S(=O)(=O)N4CCCC4)c3)c2n1	9.3µM*	?	5.6µM*	-17%	.	.
CCc1ccccc1NC(=O)CCc1c(C)nn(-c2ccc(N3CCOCC3)nn2)c1C	-10%	59%	4%	6%	7	5
COCCN(C(=O)COC(=O)c1ccc(Cl)s1)c1c(N)n(Cc2ccccc2)c(=O)[nH]c1=O	0%	41%	19%	-9%	.	.
COc1cc(OC)cc(C(=O)N/N=C(\C)CC(=O)Nc2ccccn2)c1	-26%	?	-1%	74%	17	2
O=C(Nc1cccc(Cl)c1)NC1CC2CCC(C1)N2Cc1ccco1 (configuration not stated)	0%	15%	2%	-3%	-6	5
O=C(CCC(=O)N(CC(=O)NC1CCCC1)Cc1cccs1)Nc1nccs1	3%	-24%	29%	-4%	2	-3
C=CCSC(=C(C#N)C#N)c1cc2c([nH]1)CCCC2	?	.	13µM*	-27%	3	25*
O=C(Nc1ccc(-n2cnnn2)cc1)c1cn2ccccc2n1	120%	99%	9%	-1%	30	22*
Cc1ccc(-c2nc(Nc3cccc(O)c3)c3ccccc3n2)cc1	8%[0.00184 µM]	?	28µM*	-12%	33	2
COc1ccc(-c2ccc(CCC(=O)O)o2)cc1	27%	?	-7%	-5%	41*	25*
CN1CCN(S(=O)(=O)c2ccc(C(F)(F)F)cc2)C(c2ccccc2)C1 (configuration not stated)	?	-26%	6%	6%	.	.
SMILES	Pf growth 48h	Pf growth 96h	HCV inh	AMA1-RON2 inh	Shiga toxin inh	CHX counter
Cc1ccc(NC(=S)N2CCN(S(=O)(=O)c3ccc(F)cc3)CC2)cc1	?	?	12%	-4%	-7	2
CC(=O)Nc1ccc(S(=O)(=O)Nc2nc3ccccc3nc2Nc2ccc(O)c(C(=O)O)c2)cc1	23%	18%	26%	59%	-10	-4
Cc1cc(N(C)Cc2ccccc2)nc2cc(O)ccc12	1.7µM*	3%	-25%	8%	44*	20*
O=C1c2cccc3cccc(c23)C(=O)N1CCN1CCN(C(=S)Nc2ccccc2)CC1	42%	15µM*	?	-7%	-11	1
Clc1ccc(-c2nnsc2SCc2ccccc2)cc1	-12%	-20%	-23%	43%	49*	44*
O=C(COn1nnc2ccccc21)N1CCN(Cc2ccccc2)CC1	186%	36%	9%	13%	96*	50*
CCN(CC(=O)Nc1ccc(NC(C)=O)cc1)C(=O)c1cccc(S(=O)(=O)N2c3ccccc3CC2C)c1 (configuration not stated)	?	?	19%	-4%	.	.
COC(=O)c1ccc(NC(=O)C(OC)c2ccccc2)cc1 (configuration not stated)	-4%	2%	3%	-6%	22	17*
COc1ccccc1NC(=S)N(Cc1cccs1)C1CCCC1	-17%	?	-18%	-6%	-11	-3
CCOC(=O)c1c(NC(=O)CC(C)C)sc(C(C)=O)c1C	?	?	?	-8%	10	-1
CCCCCc1ccc(OCCCC[n+]2ccc(C)cc2)c(CCCCC)c1	0.47µM*	39%	6.3µM*	-2%	0	-3
CN1CCN(NC(=O)c2cc(-c3ccc(Cl)s3)nc3ccccc23)CC1	-23%	13%	?	0%	15	-3
N#CC(c1ccccc1)c1ccc2c(C(F)(F)F)cc(C(F)(F)F)nc2n1 (configuration not stated)	.	12µM*	-19%	?	-8	-2
COc1cc(OC)c(-c2nc3c[n+](CC(=O)c4ccccc4)ccc3n2C)cc1OC	1.9µM*	?	17%	9%	15	-2
C[C@H](O)[C@@H]1C(=O)N2CCc3c([nH]c4ccccc34)[C@@H]2C[C@@H]1N(C)Cc1ccc2c(c1)OCO2	.	.	.	7%	.	.
O=C(c1ccc([N+](=O)[O-])cc1)N(Cc1ccccc1)Cc1ccccc1	.	.	?	-26%	.	.
Cc1ccc2nc(-c3ccccc3)nn2c1	.	.	-10%	1%	.	.

Screens as filed in PubChem.
